Measurements: PubChem BioAssay AID463082 (The Scripps Research Institute Molecular Screening Center, 2010)
About 4,900 (1.5%) of roughly 330,000 compounds were called active. The full list was thinned out, with actives kept by preference. Unmarked numbers belong to inactive results.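 How the source made its calls: active means inhibition above the mean inhibition across the screen plus 3 SD (cut at about 25% in these data); inactive means the rest.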

Target: Platelet-activating factor acetylhydrolase (Homo sapiens) (UniProt Q13093)
Sequence (Q13093 whole entry, looked up): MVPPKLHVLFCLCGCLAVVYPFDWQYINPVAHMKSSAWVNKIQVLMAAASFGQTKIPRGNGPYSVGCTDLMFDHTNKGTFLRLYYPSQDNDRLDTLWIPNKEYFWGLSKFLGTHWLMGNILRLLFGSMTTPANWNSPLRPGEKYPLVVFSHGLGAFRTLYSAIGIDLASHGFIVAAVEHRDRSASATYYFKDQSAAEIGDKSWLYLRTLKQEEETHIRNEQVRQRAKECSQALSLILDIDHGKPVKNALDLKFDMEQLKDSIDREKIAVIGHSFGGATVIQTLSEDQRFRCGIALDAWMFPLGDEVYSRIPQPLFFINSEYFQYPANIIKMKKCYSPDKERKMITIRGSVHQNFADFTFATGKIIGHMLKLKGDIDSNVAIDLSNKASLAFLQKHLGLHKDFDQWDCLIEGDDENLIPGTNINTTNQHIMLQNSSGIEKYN
Assay: pPAFAH enzyme inhibitors, primary screen, biochemical, fluorescence polarization, human (AID 463082);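 further: inhibitors block binding of the rhodamine activity-based probe so polarization drops; 0% = enzyme with DMSO and 100% = wells lacking pPAFAH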
Details: recombinant pPAFAH, FP-rhodamine probe fluorescence polarization; at 3.39 µM; hits give high values

SMILES	inhibition
CC1c2nc3ccccc3n2C(CC(=O)NCCCN2CCOCC2)C(=O)N1Cc1ccccc1 (stereo unspecified)	3.44%
O=C(NCc1ccccn1)c1ccc2nc(-c3ccco3)c(-c3ccco3)nc2c1	65.8% (active)
CCOC(=O)C1=C(C)OC(N)=C(C#N)C1c1cncc(-c2ccc(F)cc2)c1 (stereo unspecified)	2.24%
COc1cc(C2C(C#N)=C(N)Oc3n[nH]c(-c4ccccn4)c32)cc(OC)c1OC (stereo unspecified)	2.74%
COc1ccc(C(CNC(=O)c2cccc(S(=O)(=O)Nc3ccccc3Cl)c2)N2CCOCC2)cc1 (stereo unspecified)	-3.75%
CCN1CCN(C(=O)C2CCN(S(=O)(=O)c3cc(Cl)ccc3Cl)CC2)CC1	3.87%
CCOC(=O)c1c(C)oc2ccc(OCC(=O)N(CC)CC)cc12	-9.45%
CCCn1nc(C(=O)OCc2nc(N)nc(Nc3ccccc3C)n2)c2ccccc2c1=O	-2.36%
COc1cccc(/C=N/Nc2ccc(Cl)nn2)c1	-0.67%
CC1C(=O)Nc2ccc(S(=O)(=O)N3CCN(c4ccccc4F)CC3)cc2NC1=O (stereo unspecified)	7.62%
COC(=O)CCCC1=CC2=CC(=O)C(C)(OC(=O)c3cccs3)C(=O)C2=CN1CC(C)C (stereo unspecified)	5.09%
Cc1noc(C)c1NC(=O)Nc1ccc2c(c1)C(=O)N([C@H](C)CO)C[C@H](C)[C@@H](CN(C)C(=O)Nc1ccc(C(F)(F)F)cc1)O2	-10.3%
Cc1ccc(-c2ccnc3[nH]n(-c4ccccc4)c(=O)c23)cc1	2.79%
COc1ccccc1NC1=NC(c2ccc(Cl)cc2)N=C(N)N1 (stereo unspecified)	1.26%
COc1ccc(NS(=O)(=O)c2cccc(C(=O)NCCc3ccc(S(N)(=O)=O)cc3)c2)cc1	26.8% (active)
CC(=O)Oc1cccc(N2C(=O)CC(Nc3ccc(N4CCOCC4)cc3)C2=O)c1 (stereo unspecified)	25.3% (active)
CCCN1CC=C2C(C#N)=C(N)C(C#N)(C#N)C(c3cc(OC)ccc3OC)C2C1 (stereo unspecified)	0.59%
Cc1ccc(C(=O)CN2C(=O)NC3(CCc4ccccc43)C2=O)c(C)c1 (stereo unspecified)	-8.87%
Cc1ccc(N=C2NC(=O)/C(=C/C=C/c3ccco3)S2)cc1C	57.3% (active)
COCCn1c(=O)[nH]c(=O)c2cc(C(=O)c3cc(OC)ccc3O)cnc21	-1.8%
COC(=O)c1ccc(C(NC(=O)OCc2ccccc2)/C(C)=C/[C@@H](C)C(=O)NCc2ccc(OC)c(OC)c2)cc1 (stereo partly specified)	40.4% (active)
CONc1nc2nonc2nc1NOC	4.61%
CCCCOc1ccc(N(CC(=O)NCC2CCCO2)C(=O)CCC(=O)Nc2cc(C)ccn2)cc1 (stereo unspecified)	10.7%
CCOC(=O)c1c(-c2ccccc2)oc2ccc(OCC(=O)NN)cc12	3.22%
CC(=O)Nc1cccc(OCC(=O)/C=C2\N(C)c3ccccc3C2(C)C)c1	1.61%
O=C(COC(=O)Cc1ccc(Br)cc1)Nc1ccc(N2CCOCC2)cc1	6.93%
